# From PubChem
# In the library only some 3.8% were active in any assay of this set; here they are far more common.
# ATXN viability – cell viability loss in ATXN counter-screen; S2 cells (HEK-293 line with an ATXN2-luciferase reporter) viability, CellTiter-Fluor protease fluorescence, 24 h; Potency, µM (doses to about 56.7 µM), most hits filed as cytotoxic; 0.49% of 400,000 active; AID 651635; note: nearly all actives have a fitted effect of over 40% in size
# TGFb inhibitor – inhibitors of TGF-b signaling | 1.2% of 410,000 active | Potency, µM (top dose mostly 46.1 µM), most hits filed as inhibitors | AID 588855 | HepG2 CAGA-GFP TGF-b/SMAD3 reporter, GFP fluorescence, 18 h; TGF-beta stimulated, 500 pg/mL final; note: nearly all actives have a fitted effect of over 65% in size
#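 Cell-based qHTS in HEPG2 carrying a CAGA-GFP Smad reporter; compounds added before 500 pg/mL final TGF-beta, 18 h incubation at 37 degrees C, GFP fluorescence quantified per cell by imaging cytometry.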
# HepG2 viability – counter-screen for TGF-b inhibitors: cytotoxicity in HepG2 cells | 0.76% of 410,000 active | Potency, µM (series often up to 46.1 µM), hits mostly cytotoxic | AID 588856 | HepG2 CAGA-GFP viability, ATP luminescence, 18 h
#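 HepG2 CAGA-GFP cells (1000/well, DMEM with 1% FBS) received compound, then TGF-beta at 500 pg/mL final, and were incubated 18 hours at 37 degrees C. Viability was read by CellTiter-Glo luminescence. Media-only wells were set as complete cell-killing and DMSO as no toxicity.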
# HT1080-NT tox – kills 2HG-producing HT-1080-NT fibrosarcoma cells; HT-1080-NT fibrosarcoma viability, CellTiter-Glo ATP luminescence, 48 h; AID 686970; Potency, µM (titrated, usually from 46.1 µM), usual class: cytotoxic; 1.6% of 360,000 active;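 note: NT is the 2HG producing partner of a matched IDH1 knockdown line; nearly all actives have a fitted effect of over 55% in size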
#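 HT-1080-NT; 750 cells/well; 5% FBS RPMI; 48 h compound, 37 degrees C; CellTiter-Glo luminescence; curve fitting and curve-class assignment.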
# HT1080 IDH1KD tx – HT-1080 IDH1 knockdown cell toxicity (counter line). Potency, µM (doses to about 46.1 µM), actives largely listed as cytotoxic. 2% of 360,000 active. HT-1080 IDH1 knockdown viability, ATP luminescence, 48 h
#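 Assay cells: HT-1080 with IDH1 knockdown, 750 per well, RPMI/5% FBS. Exposure: 48 h at 37 °C following 2 h pre-incubation. Read: CellTiter-Glo luminescence; fitted concentration-response, curve class assigned.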
# ATXN2 expr inh – reduces ATXN2 reporter expression in HEK-293 cells. HEK-293 ATXN2-luciferase reporter, luminescence, 24 h. Potency, µM (top dose mostly 57 µM), usual class: inhibitors. 0.72% of 360,000 active; note: nearly all actives have a fitted effect of over 55% in size
#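 qHTS (up to 57 uM final) was run with 24 h compound exposure of reporter cells at 37 °C. Each well was multiplexed: SteadyGlo luminescence measured ATXN2-luciferase expression after a fluorogenic Gly-Phe-AFC viability readout (25 uM final).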
# A number is an active result; n = inactive; u = inconclusive; x = no result shown. Calls come from the whole dose curve; as a rule, active = well fitted curve in the direction sought with a large enough effect; inconclusive = small, poorly fitted or top-dose-only effect, or another doubt; inactive = no such curve, though single readings can be large; an effect the other way counts as inactive or inconclusive.
SMILES,ATXN viability,TGFb inhibitor,HepG2 viability,HT1080-NT tox,HT1080 IDH1KD tx,ATXN2 expr inh
C=CCOC(=O)C1=C(C)NC(=S)C(C#N)(CC=C)C1c1ccccc1Cl (configuration not stated),n,11µM,n,n,n,x
CCOC(=O)Cn1cc(C(=O)C2CC2)c2ccccc21,n,n,n,n,n,n
C=CCc1cccc(/C=N/NC(=O)CNc2ccccc2OC)c1O,n,13µM,n,u,18µM,u
CCc1cc(=O)oc2cc3occ(-c4ccc(OC)c(F)c4)c3cc12,x,n,n,5.2µM,5.2µM,u
Cc1ccc(CNC(=O)CCCCCn2c(=O)c3sccc3n(CC(=O)Nc3ccc(C)c(F)c3)c2=O)cc1,n,u,n,x,x,n
Cc1cccc(CS(=O)(=O)c2ncc(Cl)c(C(=O)Nc3nc4ccc(F)cc4s3)n2)c1,n,u,n,x,x,n
Cc1ccc(S(=O)(=O)N2CCCCC2CCNC(=O)C(=O)NCc2ccccc2)cc1 (configuration not stated),n,n,n,7.3µM,6.5µM,n
O=[N+]([O-])c1ccc2c(c1)C(N1CCN(CCO)CC1)Cc1ccc(F)cc1S2 (configuration not stated),u,u,n,16.4µM,16.4µM,n
O=C1[C@@H](Oc2ccccc2)[C@@H](c2ccccc2)N1c1ccccc1,n,n,n,n,n,n
O=C(CC1Oc2ccccc2NC1=O)NCc1ccccc1 (configuration not stated),n,n,n,n,n,n
O=C(N/N=C/c1cc(Br)ccc1O)C(=O)Nc1ccccc1OC(F)(F)C(F)F,n,u,n,1.4µM,0.89µM,3.2µM
CCC(C)NC(=O)c1cn(CC)c2ccc(S(=O)(=O)N3CCc4ccccc4C3)cc2c1=O (configuration not stated),u,u,n,x,x,u
CCOC(=O)c1cnc(Nc2nc3ccccc3o2)nc1C,n,n,n,2.8µM,3.5µM,2.8µM
COCC(=O)Nc1c(C(=O)Nc2ccc3c(c2)OCO3)oc2ccccc12,n,n,n,n,n,n
Cc1ccc(S(=O)(=O)Nc2ccc(C(OC(=O)c3ccccc3[N+](=O)[O-])(C(F)(F)F)C(F)(F)F)cc2)cc1,n,10µM,10µM,n,u,n
CC1CCC(C(C)C)C(OC(=O)C[n+]2cc(-c3ccc(Cl)cc3)n3c2CCC3)C1 (configuration not stated),n,11.2µM,n,u,u,u
C=CC[C@@H](CC(=O)N(CCO)Cc1ccccc1)C(=O)N[C@H](COC(=O)[C@H](CC=C)CC(=O)OC(C)(C)C)Cc1c[nH]c2ccccc12,22µM,u,n,n,u,u
CCCS(=O)(=O)NCc1c(C)ncc2c1CCN(C(=O)/C=C/c1cccc(Cl)c1)C2,n,x,x,x,x,x
CN(C)c1ccc(/C=C/c2ccnc3ccccc23)cc1O,x,n,n,x,x,x
Cc1oc(-c2ccccc2NC(=O)C2CCCO2)nc1CNC(=O)c1cc(Cl)ccc1F (configuration not stated),n,x,x,x,x,x
CCOC(=O)c1c(C)[nH]c(C)c1S(=O)(=O)N1CCCC(C(=O)N2CCN(c3ccccc3)CC2)C1 (configuration not stated),n,n,n,x,x,n
Cc1ccc2nc3cc([N+](=O)[O-])cc([N+](=O)[O-])c3cc2c1,7.9µM,n,n,n,n,7.5µM
CCC[n+]1c2ccccc2cc2ccccc21,n,u,n,16µM,u,n
O=S(=O)(Nc1cccc(Cl)c1)c1ccc2[nH]c3c(c2c1)CCCCCC3,x,11µM,20µM,x,x,u
CCCCCCCC/C=C\CCCCCCCC(=O)NCCc1ccc(O)c(O)c1,25µM,u,n,4.6µM,23µM,16µM
SMILES,ATXN viability,TGFb inhibitor,HepG2 viability,HT1080-NT tox,HT1080 IDH1KD tx,ATXN2 expr inh
CCOC(=O)c1cc2c(=Cc3ccc(N(C)C)cc3)c3ccccc3n2[n+]1C,x,u,n,u,8.2µM,u
CCN(c1ccccc1)S(=O)(=O)c1ccc(C(=O)Nc2cccc(NC(C)=O)c2)cc1,u,n,n,n,n,n
CC1=NOC(=O)/C1=C\c1ccc(-c2ccc(Cl)c(C(=O)O)c2)o1,n,n,n,n,n,n
COc1ccc(-n2c(NCCN(C)C)nc3sc4c(c3c2=O)CCCCC4)cc1,u,n,n,n,n,u
Cc1nn(C)cc1CN1CCOc2ccc(C(C)(O)COc3ccccc3)cc2C1 (configuration not stated),n,x,x,x,x,x
N=c1n(CCO)c2ccccc2n1CCOc1ccc(F)cc1,n,n,n,x,x,n
CC(C)(C)n1ncc2c(=O)n(Cc3ccc(-c4ccccc4C#N)cc3)cnc21,x,n,n,x,x,x
COCCNC(=O)CCc1c(C)n(C)c2cc(-c3cc(OC)c(OC)c(OC)c3)nn2c1=O,x,n,n,x,x,x
C[C@@]1(c2cc(-c3cncnc3)c(F)cc2F)CCSC(N)=N1,x,x,x,x,x,n
Cc1cc(SC#N)cc(C)c1NC(=O)CCl,u,u,11µM,18µM,23µM,n
CCOc1ccc(C2=Nn3c(nnc3-c3ccc(OC)cc3)SC2)cc1,n,u,n,u,6.5µM,n
O=C(N/N=C/c1cccc2ccccc12)c1cccnc1,n,u,n,n,n,n
Cc1cnc(C)c(-c2cc(F)cc3c2OC(CNC(=O)C2CCOC2)C3)n1 (configuration not stated),n,x,x,x,x,x
O=C1[C@H](Cc2ccccc2)NC/C=C\C[C@H](c2ccc(Cl)cc2)N1Cc1ccc(Cl)cc1,x,u,n,x,x,x
CCCCc1ccc(NC2=NCC(=O)N2CCc2ccccc2)cc1,n,u,n,u,26µM,n
C=CCNC(=O)/C(C#N)=C/c1cc(Br)ccc1OC,u,n,n,21µM,u,n
Oc1ccccc1/C=N/Nc1nccnc1Cl,u,n,n,u,u,u
Cc1ccc(C(=O)NC(=S)N2CCCC2)cc1,n,n,n,n,n,n
O=C(NCCC1=CCCCC1)c1ccc(=O)oc1,n,n,n,n,u,n
O=[N+]([O-])C(/C=C(\Cl)[N+](=O)[O-])=C1N(Cc2ccc(Cl)nc2)CCN1Cc1ccc(Cl)nc1,n,u,20µM,u,u,n
Cc1ccc(C(=O)N2C(CC(=O)Nc3ccc(Cl)cc3)C(=O)NC3CCCCC32)cc1 (configuration not stated),n,n,n,5.8µM,5.2µM,n
O=C(NCc1ccccc1Cl)NCc1ccccc1Cl,n,n,n,n,n,x
Cc1cc(-c2cc(F)cc3c2OC(CNC(=O)[C@@H]2CCC(=O)N2)C3)ccc1F (some centres not stated),n,x,x,x,x,x
Cc1onc(-c2ccccc2)c1C(=O)Nc1cc(C(F)(F)F)ccc1N1CCOCC1,n,n,n,u,2.91µM,n
COc1ccc(N(CC(=O)NCCc2ccccc2)S(=O)(=O)c2c(C)nn(C)c2C)cc1,n,n,n,x,x,n
CCC(=O)N1CCC1(C)C(=O)Nc1ccc2c(c1)OCO2 (configuration not stated),n,14µM,n,n,n,n
COc1ccc(S(=O)(=O)NCc2ccncc2)cc1NC(=O)c1ccccc1F,n,n,n,n,n,n
